Reference: PubChem BioAssay (EPA / NIEHS)
The source made the active and inactive calls. The calls were made as follows: active = hit-call score of the fitted dose curve at least 0.9, where 1 is the maximum; inactive = score below 0.9.

Assay: CCTE_Harrill_HTTr_Apoptosis_MCF7: CCTE's 6-hour Apoptosis Assessment for the High-Throughput Transcriptomics (HTTr) Platform, in MCF-7 cells cultured in DMEM + 10% fetal bovine serum, Harrill Lab (AID 2284011)
From the text: This is a cell-based assay that evaluates apoptosis using high content imaging to evaluate activation of caspase-3/7 using the CellEvent Caspase 3/7 Green detection reagent in 384-well format.One of seven assay components measured from the CCTE_Harrill_HTTr_Apoptosis assay. This was part of a full screening experiment. This is a cell-based assay that evaluates apoptosis in MCF-7 cells cultured in DMEM + 10% fetal bovine serum. High content imaging is used to evaluate activation of caspase-3/7 using the CellEvent Caspase 3/7 Green detection reagent. Measurements are taken at 6 hours after chemical dosing in 384-well format.The assay component endpoint CCTE_Harrill_HTTr_Apoptosis_MCF7 was analyzed with bidirectional fitting relation to DMSO as the negative control and baseline of activity. Using a type of viability reporter, gain-of-signal activity can be used to evaluate activation of caspase-3/7 using the CellEvent Caspase 3/7 Green detection reagent to understand changes in apoptosis. To generalize the intended target to other relatable targets, this assay endpoint is annotated to cell cycle, where the subfamily is apoptosis.
Chemicals were tested in MCF7 cells in an eight point dilution series with a six hour exposure duration.
For CC(=NC#N)N(C)Cc1ccc(Cl)nc1, the outcome was “inactive”. In the case of CCCOCC(=Nc1ccc(Cl)cc1C(F)(F)F)n1ccnc1, the outcome was “inactive”. In the case of CNC(=O)Oc1cccc2c1OC(C)(C)O2, the outcome was “inactive”. In the case of CNc1cnn(-c2cccc(C(F)(F)F)c2)c(=O)c1Cl, the outcome was “inactive”. In the case of CSC1=N[C@@](C)(c2ccccc2)C(=O)N1Nc1ccccc1, the outcome was “inactive”. For CCOP(=O)(OCC)Oc1cc(C)nc(C(C)C)n1, the outcome was “inactive”. In the case of CCOP(=S)(OCC)OC(Cl)C(Cl)(Cl)Cl (stereo not given), the outcome was “inactive”. For CCc1cnc(C2=NC(C)(C(C)C)C(=O)N2)c(C(=O)O)c1 (stereo not given), the outcome was “inactive”. With CC(C)N(C(=O)SCC(Cl)=C(Cl)Cl)C(C)C the outcome was “inactive”. In the case of CCOC(=O)COc1cc(-c2nn(C)c(OC(F)F)c2Cl)c(F)cc1Cl, the outcome was “inactive”. With CCNc1nc(Cl)nc(NC(C)(C)C#N)n1 the outcome was “inactive”. With FC(F)C(F)(F)OCC(Cn1cncn1)c1ccc(Cl)cc1Cl (stereo not given) the outcome was “inactive”. For CCOP(=S)(Oc1cnc(C(C)(C)C)nc1)OC(C)C (stereo not given), the outcome was “inactive”. With CN1COCN(Cc2cnc(Cl)s2)C1=N[N+](=O)[O-] the outcome was “inactive”. With CCC(=O)Nc1ccc(Cl)c(Cl)c1 the outcome was “inactive”. With CN(C)[C@@H]1C(=O)C(C(N)=O)=C(O)[C@@]2(O)C(=O)C3=C(O)c4c(O)cccc4[C@@](C)(O)[C@H]3[C@H](O)[C@@H]12 the outcome was “inactive”. In the case of C[Si](Cn1cncn1)(c1ccc(F)cc1)c1ccc(F)cc1, the outcome was “inactive”. For CCCSP(=O)(OCC)SCCC, the outcome was “inactive”. With CNC(=O)ON=C(SC)C(=O)N(C)C the outcome was “inactive”. For CCOP(=S)(OCC)Oc1cc(C)nc(C(C)C)n1, the outcome was “inactive”. In the case of C=C(C)[C@H]1Cc2c(ccc3c2O[C@@H]2COc4cc(OC)c(OC)cc4[C@@H]2C3=O)O1, the outcome was “inactive”. For COc1cc(OC)nc(Sc2cccc(Cl)c2C(=O)O)n1, the outcome was “inactive”. In the case of CC(C1CC1)C(O)(Cn1cncn1)c1ccc(Cl)cc1 (stereo not given), the outcome was “inactive”. In the case of COP(=O)(OC)OC(Br)C(Cl)(Cl)Br (stereo not given), the outcome was “inactive”. In the case of Nc1nc(N)nc(NC2CC2)n1, the outcome was “inactive”. In the case of C#CCC1=C(C)C(OC(=O)C2C(C=C(C)C)C2(C)C)CC1=O (stereo not given), the outcome was “inactive”. In the case of COP(=O)(NC(C)=O)SC (stereo not given), the outcome was “inactive”. With CC[C@H](C)[C@H]1O[C@]2(C=C[C@@H]1C)C[C@@H]1C[C@@H](C/C=C(\C)[C@@H](O[C@H]3C[C@H](OC)[C@@H](O[C@H]4C[C@H](OC)[C@@H](NC)[C@H](C)O4)[C@H](C)O3)[C@@H](C)/C=C/C=C3\CO[C@@H]4[C@H](O)C(C)=C[C@@H](C(=O)O1)[C@]34O)O2 the outcome was “inactive”. With CSc1nc(NC(C)C)nc(NC(C)C)n1 the outcome was “inactive”. With CCCCSP(=O)(SCCCC)SCCCC the outcome was “inactive”. For O=c1ccc(=O)[nH][nH]1, the outcome was “inactive”. With N#CSCSC#N the outcome was “inactive”. In the case of CCOP(=O)(NC(C)C)Oc1ccc(SC)c(C)c1 (stereo not given), the outcome was “inactive”. With CCOP(=S)(OCC)SCCSCC the outcome was “inactive”. For CCOP(=S)(OCC)Oc1ccc([N+](=O)[O-])cc1, the outcome was “inactive”. For COP(=O)(OC)C(O)C(Cl)(Cl)Cl (stereo not given), the outcome was “inactive”. For CCC(=NOC/C=C/Cl)C1=C(O)CC(C2CCOCC2)CC1=O (stereo not given), the outcome was “inactive”. With CC1=NNC(=O)N(/N=C/c2cccnc2)C1 the outcome was “inactive”. In the case of COc1ccc(C(=CC(=O)N2CCOCC2)c2ccc(Cl)cc2)cc1OC, the outcome was “inactive”. In the case of CCCCN(CC)c1c([N+](=O)[O-])cc(C(F)(F)F)cc1[N+](=O)[O-], the outcome was “inactive”.
